The full ranking holds about 39,000 sequences; the median of “fluorescence intensity (a.u.)” is about 4,300, and the highest 2% start at about 39,000. What follows is part of a selection rich in the highest values, with near analogues and random picks from the rest.

This assay addresses T1, OsSMF1 (Oryza sativa, UniProt Q6ZLB0 1-436).
T1 sequence: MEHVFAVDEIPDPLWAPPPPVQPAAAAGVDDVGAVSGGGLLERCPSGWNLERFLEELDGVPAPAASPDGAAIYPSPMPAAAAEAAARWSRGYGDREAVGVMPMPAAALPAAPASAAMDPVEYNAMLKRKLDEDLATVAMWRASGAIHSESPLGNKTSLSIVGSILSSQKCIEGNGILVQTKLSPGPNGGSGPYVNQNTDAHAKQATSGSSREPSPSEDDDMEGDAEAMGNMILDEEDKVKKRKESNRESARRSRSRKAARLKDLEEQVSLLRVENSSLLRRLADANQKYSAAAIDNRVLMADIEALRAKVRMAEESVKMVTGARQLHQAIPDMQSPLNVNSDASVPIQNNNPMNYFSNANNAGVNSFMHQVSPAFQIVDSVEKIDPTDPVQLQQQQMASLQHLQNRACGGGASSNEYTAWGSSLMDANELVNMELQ
As to the kind of experiment: protein-binding microarray (RPBM); PBS, 2% BSA, 51.3 ng/ul salmon testes DNA, 50 uM zinc acetate, 200 nM TF, 25 C, 1 h; high values mean tight binding. Particulars: protein: recombinant; tags: N-terminal polyhistidine and DsRed monomer fusion (pET32a); chain copies: 2; label: CyDye5-dUTP incorporated in the synthesized complementary strand; 3' TTTTT single-stranded linker to array surface; dsDNA, one strand shown. A digest of the protocol:
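The binding signal is fluorescence intensity per feature, in arbitrary units, read on an Axon 4000B scanner. Polyhistidine- and DsRed-tagged transcription factors (N-terminal fusions) from E. coli BL21-CodonPlus were purified on Ni–NTA and applied at 200 nM for 1 h at 25 °C to a double-stranded, BSA-blocked custom Agilent array in buffer with 50 µM zinc acetate.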
Turning to “TGAAACGGAGGGAGTATTATTAATATCTTAAGATGGACGACGGAGTCACCTAGTGCAG”, the binding signal is 6690 fluorescence intensity (a.u.).

Consider “CATTTATAACTTTGCTGTGTTTCACTGATGCAGGTTTTATCGGAGTCACCTAGTGCAG”, for which the binding signal is 3490 fluorescence intensity (a.u.).

On to “AAACCCAATCCAGTTAGGAATAGAACATTAGATATCCAACCGGAGTCACCTAGTGCAG”, for which the binding signal is 3940 fluorescence intensity (a.u.).

Turning to “GGGGTGAGGTGAGGTTACCACGTCGGCGACGGTGAGGAAGCGGAGTCACCTAGTGCAG”, the binding signal was 6110 fluorescence intensity (a.u.).

Turning to “ATATAAATAGGTTTCGAGGTAGAATATCAAAACAAGGATGCGGAGTCACCTAGTGCAG”, the binding signal is 39300 fluorescence intensity (a.u.).

In the case of “CCATAATCACACTTCAATAGTAGTACTACCACAATTGCATCGGAGTCACCTAGTGCAG”, the binding signal is 45100 fluorescence intensity (a.u.).

With “ATGCAAAAGATATATAGGCTTGTTTTACTGAAGGTGGCTTCGGAGTCACCTAGTGCAG”, the binding signal was 39100 fluorescence intensity (a.u.).

For “CCGATCTCCACCACCACCACCACCACGCGGGCGCGCGCACCGGAGTCACCTAGTGCAG”, the binding signal was 4580 fluorescence intensity (a.u.).

In the case of “GTATTGAGAATTGTATGACTAATCAATGTTGCCTTACTTACGGAGTCACCTAGTGCAG”, the binding signal is 5200 fluorescence intensity (a.u.).

“AGTTAATGGAGGAGCCACCGCCACGTAAGTGCCACGTAGGCGGAGTCACCTAGTGCAG”: the binding signal is 56200 fluorescence intensity (a.u.).

As to “TCTGTTAGTGTCATACTGTCATCGACATATAATATTCCCTCGGAGTCACCTAGTGCAG”, the binding signal is 42500 fluorescence intensity (a.u.).

With “TCCTCTTGCCTCCTCCGCTGAGGCAGCCAGTGCGTGCGCCCGGAGTCACCTAGTGCAG”, the binding signal was 3360 fluorescence intensity (a.u.).

“AACCCGGCGTTGGTGAGCTGTTCCATTGTGTCTATAGGCACGGAGTCACCTAGTGCAG”: the binding signal was 3210 fluorescence intensity (a.u.).

With “AGCAAATATTTACTGTAGTACTACACTGTCAAATCATGTACGGAGTCACCTAGTGCAG”, the binding signal was 3610 fluorescence intensity (a.u.).

For “GGGGTGAAAATGAATTAGATGCCACGTGCAGGTTCGCATGCGGAGTCACCTAGTGCAG”, the binding signal was 10000 fluorescence intensity (a.u.).

Regarding “ATAGTTGTGATTAGATTGTGACGTACACAATGAGTATGCACGGAGTCACCTAGTGCAG”, the binding signal was 5250 fluorescence intensity (a.u.).

Consider “ATTGAATATAATTGGATATAAACAGTTTAAAACTATACTCCGGAGTCACCTAGTGCAG”, for which the binding signal was 5510 fluorescence intensity (a.u.).

Turning to “AAGGGCAGCTCAGTCATGGCTGCCACGAGGACAGATGTGGCGGAGTCACCTAGTGCAG”, the binding signal is 4760 fluorescence intensity (a.u.).

As for “TCACGAGCCGACACGTGTCTCCTGACGTGGTACCCTTTCCCGGAGTCACCTAGTGCAG”, the binding signal was 21900 fluorescence intensity (a.u.).

As to “TATTACCACGTAGGCGCCACGTGGCGCCACGTCAGCAAAACGGAGTCACCTAGTGCAG”, the binding signal was 42100 fluorescence intensity (a.u.).

In the case of “TGGAGAGGGAACCAACAACAAACAACCAGCTGCCTCGCCGCGGAGTCACCTAGTGCAG”, the binding signal was 47200 fluorescence intensity (a.u.).

For “CGCAGCCCGAGCCCGCCGTATTCCACGTCGACGCTGTCGTCGGAGTCACCTAGTGCAG”, the binding signal is 5720 fluorescence intensity (a.u.).

Regarding “AGAGAGGGAAGGGAGGGAGGGAGGGAGGAGGGAGAGATCTCGGAGTCACCTAGTGCAG”, the binding signal was 6770 fluorescence intensity (a.u.).

Turning to “GGCATAATAGGCCAGCCGTGTAGGCAGAGACACCAGTCGGCGGAGTCACCTAGTGCAG”, the binding signal was 4530 fluorescence intensity (a.u.).

For the sequence “TACTGCCACGTAGGCGCCACGTCAGCGAAACCGCCCTCCACGGAGTCACCTAGTGCAG”, the binding signal was 58100 fluorescence intensity (a.u.).

With “TGCTTAGCCGTGCGGCCCGTGCGGCGTCAATGGCGTGGCGCGGAGTCACCTAGTGCAG”, the binding signal is 4440 fluorescence intensity (a.u.).

With “CACCCATCTCCTTGCCGGCCTCTCCACCCCGCCTCTTTCGCGGAGTCACCTAGTGCAG”, the binding signal is 19000 fluorescence intensity (a.u.).

For “CTCATAGTCATAGTTACTGATTTGTTTGCTCATAGTCATACGGAGTCACCTAGTGCAG”, the binding signal is 22700 fluorescence intensity (a.u.).

For the sequence “CCACGTGTCAGCATTGCCACATCAGCTTCCTCTCTCTTTTCGGAGTCACCTAGTGCAG”, the binding signal was 24100 fluorescence intensity (a.u.).

On to “TATGTAGTACCACCCTGGTGTCACACATGTACCACTTGGTCGGAGTCACCTAGTGCAG”, for which the binding signal was 3910 fluorescence intensity (a.u.).

As to “ACAAACGAACAAGACATGAAGCCGATGAGTCCAGCAGAGCCGGAGTCACCTAGTGCAG”, the binding signal was 3170 fluorescence intensity (a.u.).

“TCTCTCTCTCTCTCGCCATCGTCACTGCGGCTGCTGCTGCCGGAGTCACCTAGTGCAG”: the binding signal was 3810 fluorescence intensity (a.u.).

With “TACCGTCCCTCAACTTTATGTCGAGTCTATATGACATACCCGGAGTCACCTAGTGCAG”, the binding signal is 4220 fluorescence intensity (a.u.).

Take “CCACTGGCGACCGCCACGTCGACCTGGCGTGGGACCTCATCGGAGTCACCTAGTGCAG”: the binding signal is 8920 fluorescence intensity (a.u.).

On to “AGAAGGTTGGAATTTAGTAAGTTGCAGTTACAAATTCAAGCGGAGTCACCTAGTGCAG”, for which the binding signal was 53200 fluorescence intensity (a.u.).

Turning to “TATGTATGATCTCTTCCTGTAACATTTTCATCATCTAACCCGGAGTCACCTAGTGCAG”, the binding signal was 3480 fluorescence intensity (a.u.).

Turning to “ATCTTAAATACTACTAGAAATTAACGGAGACTAAGGCTTGCGGAGTCACCTAGTGCAG”, the binding signal was 26500 fluorescence intensity (a.u.).

As to “TGTTTGTATAATTTTGAGTTATCAACAGTCGCGATGGAGACGGAGTCACCTAGTGCAG”, the binding signal is 24900 fluorescence intensity (a.u.).

Take “TGCTGTCGATGTGCTTATCTTTCGATTTATTCCTCTCATCCGGAGTCACCTAGTGCAG”: the binding signal was 3200 fluorescence intensity (a.u.).

For “TGGGTTGAATATGAGCTTGAATATTGGTGGAGTGATACATCGGAGTCACCTAGTGCAG”, the binding signal was 3240 fluorescence intensity (a.u.).

For “TGGCTCCCACGTTAACTTAGCCGCCACGTCAGCTAAAACCCGGAGTCACCTAGTGCAG”, the binding signal was 46600 fluorescence intensity (a.u.).

“GTACATCAAACATTATCAATATCGGACACATAATCCATTGCGGAGTCACCTAGTGCAG”: the binding signal was 3850 fluorescence intensity (a.u.).

The values are drawn from paper PMC7819943, “Rice protein-binding microarrays: a tool to detect cis-acting elements near promoter regions in rice”.
